The full ranking holds about 110,000 compounds; the median of “z-score” is about -0.1, and the highest 2% start at about 2. This is one part of a sample in which the highest values are shown more often than they occur. The source made the active and inactive calls.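 The calls were made as follows: active = z-score in the third read window above 3 or below -3; inactive = the rest.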
Molecular target: Metabotropic glutamate receptor 8 (Rattus norvegicus) (UniProt P70579)
Assay: rat mGluR8 modulators via GIRK flux, primary screen, cell-based, thallium flux, HTS (AID 488969)
Conditions: HEK293 rat mGluR8, GIRK (G protein-gated inwardly rectifying potassium channel) thallium flux, FluoZin2; at 10 µM; stronger effect = higher value; submaximal glutamate (EC20) added with thallium

Metabotropic glutamate receptor 8 (Rattus norvegicus), sequence (P70579 whole entry, looked up): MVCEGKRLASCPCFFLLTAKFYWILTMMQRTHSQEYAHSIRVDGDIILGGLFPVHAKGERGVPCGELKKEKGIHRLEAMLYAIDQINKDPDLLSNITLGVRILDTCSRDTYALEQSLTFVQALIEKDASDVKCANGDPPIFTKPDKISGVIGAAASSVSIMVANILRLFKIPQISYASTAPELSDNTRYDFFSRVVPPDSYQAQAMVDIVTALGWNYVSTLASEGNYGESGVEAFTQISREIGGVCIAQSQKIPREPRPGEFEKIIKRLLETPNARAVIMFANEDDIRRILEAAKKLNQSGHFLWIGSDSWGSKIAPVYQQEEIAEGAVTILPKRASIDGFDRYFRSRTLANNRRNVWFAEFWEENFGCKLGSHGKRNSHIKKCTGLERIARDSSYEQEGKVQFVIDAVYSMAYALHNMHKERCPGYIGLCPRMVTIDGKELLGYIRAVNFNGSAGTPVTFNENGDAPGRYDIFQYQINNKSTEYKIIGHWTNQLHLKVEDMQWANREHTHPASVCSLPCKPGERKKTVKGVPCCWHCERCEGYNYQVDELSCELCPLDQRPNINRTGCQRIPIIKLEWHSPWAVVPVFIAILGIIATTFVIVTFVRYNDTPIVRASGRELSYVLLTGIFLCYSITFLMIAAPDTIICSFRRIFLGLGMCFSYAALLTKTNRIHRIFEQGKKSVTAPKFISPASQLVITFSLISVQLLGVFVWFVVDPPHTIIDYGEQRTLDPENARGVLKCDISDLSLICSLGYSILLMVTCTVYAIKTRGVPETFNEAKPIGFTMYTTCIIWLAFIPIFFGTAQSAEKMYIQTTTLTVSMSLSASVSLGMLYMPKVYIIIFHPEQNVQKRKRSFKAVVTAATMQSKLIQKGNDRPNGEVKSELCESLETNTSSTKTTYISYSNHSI

| SMILES | z-score |
| --- | --- |
| O=c1[nH]c2ccc(Cl)cc2c(-c2ccccc2)c1N1CCN(CCO)CC1 | 0.464 |
| CSc1nc(N2CCOCC2)c2c(c1C#N)CCCCC2 | -0.315 |
| COc1ccc(Br)cc1CNC(=O)C1CCN(S(=O)(=O)N2CCCCC2)CC1 | -0.52 |
| O=C(N/N=C/c1ccc2cccc(OCc3ccccc3)c2n1)c1ccc(Cl)cc1 | 0.327 |
| Cc1ccc2c(CC(=O)OC(C)C(=O)NCc3ccc4c(c3)OCO4)coc2c1 (centres undefined) | 2.05 |
| CCn1c(=O)c(-c2ccccc2)c(O)c2ccccc21 | 1.28 |
| CCOC(=O)/C=c1\s/c(=C\c2ccc(C)cc2)c(=O)n1CC(=O)NCc1ccco1 | 0.0354 |
| CCn1c(=S)[nH]c2cc(C(=O)OC)ccc2c1=O | 7.77 (active) |
| N=c1c2c(-c3ccccc3)c(-c3ccccc3)n(Cc3ccco3)c2ncn1CCO | 0.759 |
| COc1ccc(OCCN2CCN(C3CC(=O)N(CCC(C)C)C3=O)CC2)cc1 (centres undefined) | -0.363 |
| CCC(=O)Nc1cc2nn(-c3ccccc3)nc2cc1Cl | 0.0874 |
| O=C(CSc1nnnn1-c1cccc2c1CCCC2)NC1CCCC1 | 5.15 (active) |
| CCCCOc1ccc(-c2nc(/C=N/c3nccs3)c(O)o2)cc1 | 2.84 |
| Cn1c(NC(=O)CCc2ccccc2)cc(=O)n(C)c1=O | -0.492 |
| COC(=O)c1cccc(NC(=S)NCc2ccc(Cl)cc2)c1 | 0.53 |
| Cc1cccc(OCC(=O)Nc2nc3ccc([N+](=O)[O-])cc3s2)c1 | 2.05 |
| COc1cccc(-n2c(=O)[nH]cc(C(=O)Nc3ccc(NC(C)=O)cc3)c2=O)c1 | -0.503 |
| COCc1nnc(NC(=O)CCSc2ccccc2)s1 | -0.0854 |
| Cc1nnc(N(Cc2ccccc2)C(=O)c2cnccn2)s1 | 0.0216 |
| COc1ccnc(N2CCN(c3ccccc3)CC2)c1C#N | 0.0026 |
| O=c1[nH][nH]c(-c2ccccc2)c1C=Nc1ccccc1 | -0.278 |
| O=C(Nc1cccc(C(F)(F)F)c1)c1cc(-c2cccs2)on1 | -0.52 |
| Cc1ccc(C(=O)NNC(=O)c2cccnc2SCc2cccc([N+](=O)[O-])c2)cc1 | -0.0883 |
| COC(=O)[C@H](C)NC(=O)Nc1cc(OC)ccc1OC | -0.238 |
| Cc1ccc(-c2nn(CC(=O)Nc3ccc4c(c3)nc3n4CCOC3)c(=O)c3ccccc23)cc1 | -0.236 |
| Cc1ccccc1C(=O)NC(=S)Nc1sc2c(c1C#N)CCCC2 | 5.02 (active) |
| Cc1c(NC(=O)Cn2cnc3c(=O)n(C)c(=O)n(C)c32)cccc1-c1nc2ccccc2o1 | 0.183 |
| Nc1ccc(Cl)c(-c2nc3ncccc3o2)c1 | 0.714 |
| CCOC(=O)Cc1csc(NC(=S)NC(=O)c2cccc([N+](=O)[O-])c2)n1 | 0.802 |

Reference: PubChem BioAssay AID488969 (Vanderbilt High Throughput Screening Facility, 2010)
